What follows are compounds tested against Follistatin-related protein 3 (Homo sapiens) (UniProt O95633) (assay: FSTL3 binders on small-molecule microarrays, primary screen, biochemical, small-molecule microarray, 635 nm fluorescence (AID 1105;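 note: score merges emission near 667 nm and signal to noise per printed spot across three slides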)). Details: FSTL3 binding, higher = more signal.
Chain of Follistatin-related protein 3 (Homo sapiens) (O95633 whole entry, looked up): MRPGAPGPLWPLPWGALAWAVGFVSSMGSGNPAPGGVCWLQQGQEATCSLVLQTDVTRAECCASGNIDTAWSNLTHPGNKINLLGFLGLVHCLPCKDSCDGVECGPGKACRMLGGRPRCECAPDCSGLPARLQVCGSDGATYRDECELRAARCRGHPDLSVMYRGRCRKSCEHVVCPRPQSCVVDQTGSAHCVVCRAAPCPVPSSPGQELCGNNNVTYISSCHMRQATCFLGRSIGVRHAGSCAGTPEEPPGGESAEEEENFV
`COc1ccc(O[C@H]2C=C[C@@H](c3ccccc3)O[C@@H]2CON=CC[C@@H]2C=C[C@H](OC(C)=O)[C@@H](COC(C)=O)O2)cc1` showed a composite z-score of 0.128.
With `CO[C@H]1COC(=O)CC=C[C@@H](C)[C@H](NS(=O)(=O)c2ccc(C)cc2)COC(=O)CCC[C@@H]1C` the composite z-score was 1.04.
For `CON=CC[C@@H]1C=C[C@H](OC(C)=O)[C@@H](COC(C)=O)O1`, the composite z-score was 0.727.
In the case of `C=COC[C@@H]1CN2[C@@H](CC[C@@H](C)[C@@H]2c2ccc(Br)cc2)C(=O)O1`, the composite z-score is reported as -0.46.
Work on `O=C1[C@H]2[C@H]3[C@H](O)[C@H](O)CC(=NOCc4ccccc4)[C@@H]3CC[C@H]2C(=O)N1Cc1ccc2c(c1)OCO2` yielded a composite z-score of 0.517.
Compound `COC(=O)NCC=Cc1nc(CCCO)co1` has a composite z-score of 0.887.
Work on `CO[C@H]1COC(=O)CC=C[C@H](C)[C@@H](OC)COC(=O)[C@@H](C)COC(=O)CC=C[C@@H]1C` yielded a composite z-score of 1.47.
`COC(=O)[C@@H]1CC[C@H](C)[C@@H](c2ccc(C)cc2)N1C(=O)c1ccc(C=NOC[C@@H](C)[C@H](OCc2ccccc2)C(C)C)cc1` gave a composite z-score of 0.804.
`COC(=O)CC=C[C@@H](C)[C@@H](C=NO[C@@H]1O[C@H](COC(C)=O)[C@@H](OC(C)=O)[C@H](OC(C)=O)[C@H]1OC(C)=O)NS(=O)(=O)c1ccc(C)cc1` showed a composite z-score of -0.212.
For `CCOC(=O)[C@H](CC(C)C)NC(=O)CCC1CC(OC(=O)NCc2cccc3ccccc23)CC2(CCCC(COC(=O)NCCOc3ccccc3)O2)O1` (stereo not given in full), the composite z-score was 0.887.
For `COc1cccc([C@H]2Oc3ccc(OC)cc3C(=NO[C@@H](C)c3cn([C@H](CO)Cc4ccccc4)nn3)[C@@H]2O)c1`, the composite z-score was -0.201.
With `COC(=O)CC=C[C@@H](C)[C@@H](C=NOC[C@H]1O[C@H](c2ccccc2)C=C[C@@H]1Oc1ccc(OC)cc1)NS(=O)(=O)c1ccc(C)cc1` the composite z-score was -1.2.
For `C=CC1=C[C@H](O)[C@@H]2O[C@@H]2C12OCCCO2`, the composite z-score was -0.0047.
`COC(=O)CC=C[C@@H](C)[C@H](OCc1cccc(-c2ccccc2)c1)C1CCCCC1` showed a composite z-score of 0.736.
With `CC(C)CON=C1C[C@@H](O)[C@@H](O)[C@@H]2[C@@H]3C(=O)N(Cc4ccc5c(c4)OCO5)C(=O)[C@@H]3CC[C@H]12` the composite z-score was 0.671.
With `COc1ccc(O[C@H]2C=C[C@@H](c3ccccc3)O[C@@H]2CON=C(C)C)cc1` the composite z-score was -0.0815.
Work on `COC(=O)CC=C[C@@H](C)[C@@H](C=NOC(C)CN1CCCc2nc(C)c(C)cc21)OC` (stereo not given in full) yielded a composite z-score of 0.406.
With `CC(C)(C)N1C(=O)[C@H]2[C@H]3[C@H](O)[C@H](O)CC(=NO[C@@H]4O[C@H](CO)[C@@H](O)[C@H](O)[C@H]4O)[C@H]3CC[C@H]2C1=O` the composite z-score was 0.487.
Work on `C#CCCCON=C1C[C@@H](O)[C@@H](O)[C@@H]2[C@@H]3C(=O)N(C(C)(C)C)C(=O)[C@@H]3CC[C@H]12` yielded a composite z-score of -0.866.
Work on `CCOC(=O)NN=C1C[C@@H](O)[C@@H](O)[C@@H]2[C@@H]3C(=O)N([C@@H](C)c4ccccc4)C(=O)[C@@H]3CC[C@H]12` yielded a composite z-score of 0.345.
With `COC(=O)[C@@H]1CC[C@H](C)[C@@H](c2ccc(C)cc2)N1C(=O)c1ccc(C=NO[C@H](C)c2cn([C@H](CO)Cc3ccccc3)nn2)cc1` the composite z-score was 1.05.
For `CCOC(=O)CCN1C(=O)[C@H]2[C@H]3[C@H](O)[C@H](O)CC(=NNC(=O)OCc4ccccc4)[C@@H]3CC[C@H]2C1=O`, the composite z-score was 0.993.
`CC(C)=CCCC(C)=CCON=C1C[C@@H](O)[C@@H](O)[C@@H]2[C@@H]3C(=O)N(c4ccc(F)cc4F)C(=O)[C@@H]3CC[C@@H]12` gave a composite z-score of 0.806.
With `CCc1cc2c(nc1CC)CCN(CCC(C)=NO[C@H](C)c1cn([C@H](CO)Cc3ccccc3)nn1)C2` the composite z-score was 0.11.
In the case of `COC(=O)[C@H](C)NC(=O)CCC1CC(OC(=O)NCCc2ccc(F)cc2)CC2(CCCC(COC(=O)NCCC(C)C)O2)O1` (stereo not given in full), the composite z-score is reported as 0.961.
For `CCN1C(=O)[C@@H]2[C@H]3C(=CC[C@@H]2C1=O)C1(OCCCO1)[C@H]1O[C@H]1[C@H]3O`, the composite z-score was 1.22.
In the case of `CCCNC(=O)OC[C@H]1O[C@H](CCON=C(C)CCN2CCc3nc(CC)c(CC)cc3C2)C=C[C@@H]1Oc1ccc(OC)cc1`, the composite z-score is reported as 0.125.
Compound `COc1cccc([C@H]2Oc3ccc(OC)cc3C(=NO[C@H](C)c3cn([C@H](CO)Cc4ccccc4)nn3)[C@@H]2O)c1` has a composite z-score of -0.0403.
Work on `Cc1ccc(S(=O)(=O)n2c3ccccc3c3nnc(C(=O)c4ccccc4)nc32)cc1` yielded a composite z-score of 0.511.
In the case of `CCOC(=O)[C@H](Cc1ccccc1)NC(=O)CCC1CC(OC(=O)NCc2ccc3c(c2)OCO3)CC2(CCCC(COC(=O)NCCc3ccccc3OC)O2)O1` (stereo not given in full), the composite z-score is reported as 1.35.

From PubChem BioAssay
